Screens as filed in PubChem.
Rows were chosen to be rich in hits. Some 4.1% of all compounds tested hit in one or more screens of this group.
tim23-1 inh – tim23-1 yeast growth inhibition; S. cerevisiae tim23-1 growth, BacTiter-Glo luminescence, 24 h; inhibition, % at 20 µM; AID 463212; actives 1.3% (n = 330,000);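 active = growth inhibition of the mutant yeast at or above 50%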;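 note: temperature-sensitive mutant grown at 25 °C; plate controls were DMSO-treated mutant yeast for no effect and medium wells lacking yeast for full effect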
TIM10 inh – growth inhibitors of TIM10 yeast strain. actives 1.4% (n = 330,000). inhibition, % at 10 µM. S. cerevisiae TIM10 strain growth, BacTiter-Glo luminescence, 24 h. AID 463195;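 active = inhibition of 40% or more at the single tested concentration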;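 note: wild-type TIM10 isogenic control strain grown at permissive 25 °C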
NLRP3 yeast inh – NALP3 inhibition in yeast; Yeast reconstituted NLRP3/ASC/caspase-1, beta-gal luminescence, 24 h; inhibition, % at 10 µM; actives 0.39% (n = 330,000); AID 2825;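 active = inhibition of 50% or more; inactive = inhibition below 50%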;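 note: plate controls were induced DMSO wells for no effect and uninduced yeast grown without galactose for full effect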
NALP1 inh – inhibitors of NALP1 inflammasome in yeast. actives 0.61% (n = 280,000). inhibition, % at 10 µM. S. cerevisiae NALP1/ASC/caspase-1 growth, X-gal OD620, 72 h; in the data active = inhibition mostly above about 24%, no sharp cut-off; inactive = mostly below about 32%
tim10-1 inh – inhibits growth of tim10-1 mutant yeast; S. cerevisiae tim10-1 ts strain growth, BacTiter-Glo, 24 h; inhibition, % at 20 µM; actives 2.2% (n = 330,000); AID 463190;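 active = inhibition of at least 40%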;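 note: mutant grown at 25 °C; 0% = DMSO wells with yeast and 100% = wells holding no yeast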
TIM10 conf – confirmation of TIM10 yeast growth inhibitors; shares compounds with TIM10 inh; S. cerevisiae tim10 strain growth, BacTiter-Glo luminescence, 24 h; inhibition, % at 10 µM; actives 63% (n = 4,600);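 active = inhibition of yeast growth at or above a set limit in either of two replicates at 10 µM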;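 note: this counterscreen used the strain with wild-type TIM10; 0% = yeast with DMSO and 100% = medium wells lacking yeast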
The depositor's hits bear a star; / = no result given.

SMILES	tim23-1 inh	TIM10 inh	NLRP3 yeast inh	NALP1 inh	tim10-1 inh	TIM10 conf
COC(=O)c1nn(-c2ccc(OC)cc2)c(=O)cc1O	15	-12	26	4	-8	/
Cc1cccc(-n2c(-c3csc(C(C)C)c3)n[nH]c2=S)c1	43	42*	21	15	31	30
CC1(C(=O)N2CC3(CC(c4cccc(NC(=O)CC(c5ccccc5)c5ccccc5)c4)=NO3)C[C@@H]2C(N)=O)CC1 (stereo partly specified)	22	96*	16	23	-1	-20
CCOc1cc(C=O)c(Br)cc1OC1CCCC1	-17	40*	-87	-6	28	19
COc1ccc(CC(=O)NCC2CCCN(Cc3ccc(OC(F)(F)F)cc3)C2)cc1 (stereo unspecified)	8	98*	33	0	-3	11
CN1CCN(C(=S)NC(=O)/C=C/c2cccs2)CC1	13	-18	25	6	8	/
C/C(=N\O)c1cc(Cl)ccc1O	-9	20	-22	9	5	/
O=C(O)C1Sc2[nH]c(=O)sc2C2c3cc(Br)ccc3OC(=O)C12 (stereo unspecified)	30	44*	7	/	22	33*
O=C(Nc1ccc(F)c(Cl)c1)c1ccc2c(=O)n3c(nc2c1)CCCCC3	42	60*	30	22	29	46*
CCOC(=O)c1sc(=NC(=O)c2ccc(C)cc2)n(C)c1C	35	42*	21	-3	9	20
Cc1cccc(NNC(=S)Nc2c(C)cccc2C)c1	42	45*	32	2	23	36*
COc1cccc(NC(=O)CN(C)C(=O)C(C)Sc2ccccc2)c1 (stereo unspecified)	21	22	0	/	17	/
CC(=O)c1ccc(N2C(=O)CC(N3CCN(S(=O)(=O)c4ccc(C)c(C)c4)CC3)C2=O)cc1 (stereo unspecified)	6	14	11	/	10	/
CCOC(=O)CC(=O)CSc1ncnc2c1nnn2-c1ccccc1	0	6	17	5	-2	/
OCCNc1nc(Nc2ccc(Br)cc2)nc2ccccc12	13	43*	24	18	21	22
OCC(Cc1ccccc1)Nc1c2ccccc2nc2ccccc12 (stereo unspecified)	27	56*	6	-11	14	-7
CCN1CCN(CCCNC(=O)c2ccc(/C=C3/Sc4ccccc4N(Cc4ccccc4F)C3=O)cc2)CC1	34	-5	0	9	27	/
O=c1oc(-c2ccccc2)nc2sc3c(c12)CCC3	35	42*	15	21	37	24
COC(=O)c1ccccc1NC(=O)CSc1nnnn1C1CCCCC1	33	17	10	36	26	/
CCOc1ccccc1/C=C/C(=O)c1ccc(Cl)cc1	22	11	11	15	28	/
CCCCN(CCCC)C(=S)NC(=O)c1ccccc1Cl	44	48*	29	22	39	-16
CCCOc1ccc(/C=c2\sc3ncnn3c2=O)cc1	47	19	20	-2	32	/
Cc1ccc(S(=O)(=O)Nc2ccc(Cl)cc2)cc1NC(=O)c1cc2c(s1)CCCC2	15	8	13	36	27	/
FC(F)(F)c1cccc(NC(=S)NCc2ccccc2)c1	32	47*	-1	4	35	49*
Cc1ccc(-c2cc(C(=O)NC3=NCCS3)c3ccccc3n2)cc1C	/	/	/	26	/	/
SMILES	tim23-1 inh	TIM10 inh	NLRP3 yeast inh	NALP1 inh	tim10-1 inh	TIM10 conf
CCn1cc([N+](=O)[O-])c(C(=O)N2N=C3/C(=C/c4cccs4)CCCC3C2c2cccs2)n1 (stereo unspecified)	27	41*	12	9	33	9
Cc1ccc(Cn2c(=O)c3ccccc3n3c(CCC(=O)NCCN4CCOCC4)nnc23)cc1	-7	96*	15	14	6	-7
Cc1ccc(OCCCCN2CCc3ccccc3C2)cc1	0	-29	24	19	-39	/
COc1ccc(C2C(C#N)=C3NC(=O)c4c(sc5c4CCCCC5)N3C3=C2C(=O)CC(C)(C)C3)cc1 (stereo unspecified)	-21	43*	-3	5	30	-1
Cc1ccc(S(=O)(=O)N2C[C@@H]3[C@H]4CC[C@H](C4)[C@@H]3[C@@H](C)[C@@H]2c2cn(Cc3ccccc3)c3ncccc23)cc1	29	-5	/	/	11	/
Cc1ccc(C(=O)NNc2ncnc3c2cnn3C)cc1	10	10	0	-21	0	/
COc1ccc(Cn2c(-c3ccc(C)cc3)c[n+]3ccccc23)cc1	-3	42*	3	/	37	51*
